Bioassay records from PubChem.
LYPLA1 counter: LYPLA1 inhibitors, primary screen, counter-screen for PME1 inhibitor project, biochemical, fluorescence polarization, FP-Rh probe ABPP. Acyl-protein thioesterase 1 (Homo sapiens), O75608. recombinant LYPLA1. inhibition, % at 5.9 µM. actives 0.16% (n = 320,000);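 active means inhibition above the mean of all tested compounds plus 3 SD, set per campaign, cut at about 14% in these data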;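 further: inhibitors block serine hydrolase probe labeling of LYPLA1 so polarization falls; 0% = enzyme with DMSO and 100% = wells lacking LYPLA1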
PAD4 FP inh: human PAD4 inhibitors, primary screen, biochemical, fluorescence polarization, 1536-well format; inhibition, % at 6.36 µM; Protein-arginine deiminase type-4 (Homo sapiens), Q9UM07; AID 485272, 2010; recombinant PAD4, RCA probe fluorescence polarization; actives 0.41% (n = 330,000);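 active means percent inhibition above a cutoff equal to the mean of all tested compounds plus 3 SD, cut at about 15% in these data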;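 further: 0% = PAD4 with RCA probe and DMSO and 100% = probe without PAD4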
Target sequence (Q9UM07 whole entry, looked up): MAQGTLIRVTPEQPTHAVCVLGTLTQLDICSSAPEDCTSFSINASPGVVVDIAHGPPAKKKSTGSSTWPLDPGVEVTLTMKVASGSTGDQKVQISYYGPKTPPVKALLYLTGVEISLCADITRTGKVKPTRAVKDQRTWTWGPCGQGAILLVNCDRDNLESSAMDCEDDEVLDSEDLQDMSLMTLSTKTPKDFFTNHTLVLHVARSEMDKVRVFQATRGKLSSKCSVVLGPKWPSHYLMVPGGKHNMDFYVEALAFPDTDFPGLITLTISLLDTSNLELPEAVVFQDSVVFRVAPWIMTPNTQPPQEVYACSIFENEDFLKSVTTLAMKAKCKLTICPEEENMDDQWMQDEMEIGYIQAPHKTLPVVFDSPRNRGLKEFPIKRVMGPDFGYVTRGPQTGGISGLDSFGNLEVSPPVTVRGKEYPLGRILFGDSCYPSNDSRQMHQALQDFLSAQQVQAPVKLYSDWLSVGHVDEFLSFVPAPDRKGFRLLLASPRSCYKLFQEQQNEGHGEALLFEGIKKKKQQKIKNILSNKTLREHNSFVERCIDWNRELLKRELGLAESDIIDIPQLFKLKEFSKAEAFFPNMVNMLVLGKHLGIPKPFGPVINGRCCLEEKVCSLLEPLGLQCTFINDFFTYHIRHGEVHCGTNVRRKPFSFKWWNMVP
GSTO1 counter: inhibitors of recombinant GSTO1, primary screen, counter-screen for RBBP9 inhibitor project, biochemical, fluorescence polarization | activity-based probe fluorescence polarization | actives 1.1% (n = 300,000) | inhibition, % at 5.96 µM | Glutathione S-transferase omega-1 (Homo sapiens), P78417;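 active means inhibition above the campaign mean inhibition plus 3 SD, cut at about 35% in these data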;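 further: 0% = GSTO1-1 with DMSO and 100% = wells lacking GSTO1-1 enzyme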
PME-1 primary: PME-1 inhibitors via competitive probe labeling, primary screen, biochemical, fluorescence polarization, FP-Rh probe, HTS | inhibition, % at 5.9 µM | Protein phosphatase methylesterase 1 (Homo sapiens), Q9Y570 | AID 2130, 2009 | recombinant PME-1 | actives 0.53% (n = 320,000);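 active means inhibition above the campaign mean of all compounds plus 3 SD, cut at about 26% in these data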;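 further: competitive labeling of PME-1 active site by serine hydrolase directed probe; 0% = PME-1 with DMSO and 100% = wells lacking PME-1 enzyme; inhibitors block probe labeling so polarization falls and inhibition rises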
Fam108B inh: mouse Fam108B serine hydrolase inhibitors, primary screen, counter-screen for RBBP9 inhibitor project, biochemical, fluorescence polarization | recombinant Fam108B, FP-Rh probe fluorescence polarization | inhibition, % at 9.51 µM | actives 0.33% (n = 300,000) | AID 1947, 2009;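 active means inhibition above the screen mean inhibition plus 3 SD, computed separately per campaign, cut at about 18% in these data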;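 further: inhibitors lower polarization as less probe binds the enzyme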
LYPLA2 counter: LYPLA2 inhibitors, primary screen, counter-screen for PME1 inhibitor project, biochemical, fluorescence polarization, FP-Rh probe ABPP; Acyl-protein thioesterase 2 (Homo sapiens), O95372; actives 0.38% (n = 320,000); AID 2177, 2009; recombinant LYPLA2; inhibition, % at 5.9 µM;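 active means inhibition above the screen-wide mean plus 3 SD, limit set per campaign, cut at about 26% in these data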;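 further: 0% = LYPLA2 with DMSO and 100% = wells lacking LYPLA2 enzyme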
GSTO1 inh conf: GSTO1 inhibitor hit confirmation, counter-screen for RBBP9 inhibitor project, biochemical, fluorescence polarization, triplicate; shares compounds with GSTO1 counter; recombinant GSTO1, probe fluorescence polarization; inhibition, % at 5.96 µM; actives 54% (n = 2,400); AID 2176, 2009;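 active means inhibition above the primary screen's cutoff, its mean inhibition plus 3 SD, cut at about 35% in these data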;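 further: loss of polarization as inhibitors block binding of rhodamine sulfonate ester activity probe; 0% = GSTO1 with DMSO and 100% = wells lacking GSTO1 enzyme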
GSTO1 recomb ABPP: inhibitors of purified human GSTO1, late-stage follow-up, biochemical, gel ABPP, SE-Rh probe, percent inhibition; shares compounds with GSTO1 counter; recombinant GSTO1, gel ABPP SE-Rh probe fluorescence; inhibition, % at 1 µM; actives 30% (n = 130);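 active means inhibition of the enzyme GSTO1 above about 75%, limit read from the data; inactive means inhibition below that limit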
* hit, by the source's call. A selection: hits, their analogues and other compounds. The true share with any hit is near 1.8%.

Results for O=c1c(=Nc2ccccc2O)c(=O)c2ccccc12 ?
LYPLA1 counter: -1; PAD4 FP inh: -17; GSTO1 counter: 68*; PME-1 primary: -1; Fam108B inh: 1; LYPLA2 counter: -3; GSTO1 inh conf: 25

How did CCOc1ccc(N(CCCCO)C(=S)NC(=O)c2ccc(C)c(Br)c2)cc1 do in these assays?
LYPLA1 counter: 0; PAD4 FP inh: -4; GSTO1 counter: 47*; PME-1 primary: 3; Fam108B inh: -5; LYPLA2 counter: 9; GSTO1 inh conf: 11

What do the screens show for `O=C(OCC(=O)c1ccc[nH]1)c1ccc([N+](=O)[O-])cc1`?
LYPLA1 counter: -1; PAD4 FP inh: -5; PME-1 primary: 3; LYPLA2 counter: 2

What do the screens show for `Cc1ccc(C)c(Sc2ccc(NC(=O)CCl)cc2)c1`?
LYPLA1 counter: -5; PAD4 FP inh: -5; GSTO1 counter: 75*; PME-1 primary: 25; Fam108B inh: -6; LYPLA2 counter: -1; GSTO1 inh conf: 82*

What do the screens show for `CS(=O)(=O)N(CC(=O)NCC1CCCO1)c1cc(Cl)ccc1Cl` (stereo not drawn)?
LYPLA1 counter: -1; PAD4 FP inh: -5; GSTO1 counter: -6; PME-1 primary: 0; Fam108B inh: 2; LYPLA2 counter: -2

How did COc1cccc2c(SCC(=O)N/N=C/c3ccc(O)c(O)c3)cc(C)nc12 do in these assays?
LYPLA1 counter: -7; PAD4 FP inh: 1; GSTO1 counter: 62*; PME-1 primary: 1; Fam108B inh: 2; LYPLA2 counter: -6; GSTO1 inh conf: 9

Results for CC(=O)Nc1ccc(Nc2ccc3c4c(cc(=O)n3C)-c3ccccc3C(=O)c24)cc1 ?
LYPLA1 counter: 4; PAD4 FP inh: 3; GSTO1 counter: 14; PME-1 primary: 4; Fam108B inh: 5; LYPLA2 counter: 9

What do the screens show for `Cn1c(=O)oc2cc(NC(=O)CCl)ccc21`?
LYPLA1 counter: -3; PAD4 FP inh: -4; GSTO1 counter: 76*; PME-1 primary: -4; Fam108B inh: -2; LYPLA2 counter: -6; GSTO1 inh conf: 87*

How did Cn1cc(C(=O)NC2CCCCC2)c(=O)c2cc(S(=O)(=O)N3CCOCC3)ccc21 do in these assays?
LYPLA1 counter: -1; PAD4 FP inh: -6; GSTO1 counter: 2; PME-1 primary: -2; Fam108B inh: -4; LYPLA2 counter: -3

Results for CCOC(=O)C1=C(O)c2ccccc2C(=O)/C1=C\c1ccc(CC)cc1 ?
LYPLA1 counter: 0; PAD4 FP inh: -42; GSTO1 counter: 31; PME-1 primary: 6; Fam108B inh: 3; LYPLA2 counter: 4

How did CC(=O)N1CCC2(CC1)C/C(=N\NC(=S)Nc1ccccc1F)c1cc(O)ccc1O2 do in these assays?
LYPLA1 counter: 10; PAD4 FP inh: 1; GSTO1 counter: -36; PME-1 primary: 16; Fam108B inh: 3; LYPLA2 counter: 19

Results for CC(C)CC(=O)Nc1ccc(C(=O)COC(=O)Cc2n[nH]c(=O)c3ccccc23)cc1 ?
LYPLA1 counter: -5; PAD4 FP inh: -1; PME-1 primary: -1; LYPLA2 counter: 3

How did Cc1ccc(N(C(=O)CCl)C(C(=O)NC2CCCCC2)c2cccnc2)cc1C (stereo not drawn) do in these assays?
LYPLA1 counter: 0; PAD4 FP inh: 1; GSTO1 counter: 99*; PME-1 primary: -1; Fam108B inh: 1; LYPLA2 counter: -1; GSTO1 inh conf: 92*; GSTO1 recomb ABPP: 71

What do the screens show for `O=[N+]([O-])c1cccc(C=Nc2cccc3ccccc23)c1O`?
LYPLA1 counter: -1; PAD4 FP inh: -10; GSTO1 counter: 41*; PME-1 primary: 4; Fam108B inh: 2; LYPLA2 counter: -1; GSTO1 inh conf: 4

How did COc1ccccc1N(CC1CO1)S(=O)(=O)c1ccccc1 (stereo not drawn) do in these assays?
LYPLA1 counter: 1; PAD4 FP inh: -1; GSTO1 counter: 85*; PME-1 primary: 0; Fam108B inh: -2; LYPLA2 counter: 5; GSTO1 inh conf: 78*; GSTO1 recomb ABPP: 13

What do the screens show for `Cc1ccc(NC(=O)c2nc(S(=O)(=O)Cc3ccccc3C)ncc2Cl)cc1C`?
LYPLA1 counter: -8; PAD4 FP inh: 0; GSTO1 counter: -21; PME-1 primary: -18; Fam108B inh: -7; LYPLA2 counter: -5

How did Cc1c(Cl)cccc1N=Cc1ccc([N+](=O)[O-])s1 do in these assays?
LYPLA1 counter: -1; PAD4 FP inh: -11; GSTO1 counter: 39*; PME-1 primary: 1; Fam108B inh: 8; LYPLA2 counter: 6; GSTO1 inh conf: 16

Results for O=C1C(=O)c2ccccc2C(O)=C1c1ccccc1F ?
LYPLA1 counter: 4; PAD4 FP inh: -5; GSTO1 counter: -5; PME-1 primary: 0; Fam108B inh: 3; LYPLA2 counter: 9

How did O=C(/C=C/c1cccs1)Nc1nc(-c2ccccc2)cs1 do in these assays?
LYPLA1 counter: -22; PAD4 FP inh: -2; GSTO1 counter: -11; PME-1 primary: -34; Fam108B inh: -16; LYPLA2 counter: -32

Results for CCCN(CC(=O)Nc1ccccc1C)C(=O)CCl ?
LYPLA1 counter: -1; PAD4 FP inh: -1; GSTO1 counter: 81*; PME-1 primary: 0; Fam108B inh: 2; LYPLA2 counter: 5; GSTO1 inh conf: 92*; GSTO1 recomb ABPP: 4

What do the screens show for `CN(CC(=O)Nc1cccc(F)c1)C(=O)Cn1cnc2c1c(=O)n(C)c(=O)n2C`?
LYPLA1 counter: 0; PAD4 FP inh: -4; GSTO1 counter: -3; PME-1 primary: -6; Fam108B inh: 0; LYPLA2 counter: 4
